{
  "source": "PubChem BioAssay AID2284185",
  "about": "(EPA ToxCast)",
  "note": "Calls of active or inactive are those of the source. Rule for the calls: active = hit-call score of the fitted dose curve at least 0.9, where 1 is the maximum; inactive = score below 0.9.",
  "data": [
    {"target": "human Dopamine Receptor D4.2 Antagonism, DRD4 (gene 1815) (UniProt P21917)", "sequence (P21917 whole entry, looked up)": "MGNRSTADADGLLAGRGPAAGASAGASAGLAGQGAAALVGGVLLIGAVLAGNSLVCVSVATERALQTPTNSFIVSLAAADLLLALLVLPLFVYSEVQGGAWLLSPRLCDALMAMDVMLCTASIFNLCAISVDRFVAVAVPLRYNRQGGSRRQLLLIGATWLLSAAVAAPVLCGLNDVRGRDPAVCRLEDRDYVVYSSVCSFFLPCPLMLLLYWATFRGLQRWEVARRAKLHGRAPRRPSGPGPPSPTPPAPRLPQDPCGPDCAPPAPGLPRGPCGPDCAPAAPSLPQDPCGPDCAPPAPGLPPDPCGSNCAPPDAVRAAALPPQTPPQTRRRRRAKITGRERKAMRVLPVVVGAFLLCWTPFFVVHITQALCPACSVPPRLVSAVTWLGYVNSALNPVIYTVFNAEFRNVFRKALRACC", "experiment": "ERF_TW_GPCR_hDRD4: Eurofins (ERF) G Protein-Coupled Receptor (GPCR) Radioligand Binding LeadHunter Assay for human Dopamine Receptor D4.2 Antagonism", "description": "ERF_TW_GPCR_hDRD4 is a biochemical, single-readout assay that uses extracted gene-proteins in a cell-free assay. Measurements were taken 2 hour after chemical dosing in a 96-well plate. See D4.2 Human Dopamine GPCR Binding (Antagonist Radioligand) Assay, Panlabs.ERF_TW_GPCR_hDRD4 is an assay component calculated from the ERF_TW_GPCR_hDRD4 assay. It is designed to measure radioligand binding using a type of binding reporter as detected by scintillation counting with radiometry technology.Data from the assay component ERF_TW_GPCR_hDRD4 was analyzed at the assay endpoint, ERF_TW_GPCR_hDRD4, in the positive analysis fitting direction relative to DMSO as the negative control and baseline of activity. Using a type of binding reporter, loss-of-signal activity can be used to understand changes in binding as they relate to gene DRD4. To generalize the intended target to other relatable targets, this assay endpoint is annotated to the gpcr intended target family, where the subfamily is dopamine.\nHuman recombiant cells are prepared in Tris-HCl buffer pH 7.4. A 24 ug aliquot is incubated with 0.5 nM [3H] Spiperone for 2 hours at 25C. Non-specific binding is estimated in the presence of 10 uM Haloperidol.", "values": [
      {"smiles": "O=C(/C=C/c1ccc(O)cc1)CC(=O)/C=C/c1ccc(O)cc1", "AC50": "1120 nM (active)"}
    ]}
  ]
}
